# SW480 rereplic = DNA re-replication induction in SW480 cells. SW480 DNA re-replication, Hoechst DNA content imaging, 48 h. Potency, µM (doses to about 46.1 µM), most hits filed as activators. 340,000 compounds, 1.8% hits; note: nearly all actives have a fitted effect of over 55% in size
#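 Quantitative HTS format with DMSO vehicle controls; 48 hr drug incubation at 37 C, then 40 min Hoechst staining and scanning imager measurement at 405 nm excitation.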
# KB-V1 cytotox = KB-V1 MDR subline cytotoxicity; KB-V1 MDR cells viability, CellTiter-Glo, 72 h; Potency, µM (series often up to 46.1 µM), hits mostly cytotoxic; 400,000 compounds, 3.4% hits; note: nearly all actives have a fitted effect of over 60% in size
#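 Cytotoxicity toward P-gp-expressing KB-V1 cells was determined as loss of CellTiter-Glo luminescence after 72 h at 37 degrees C. Compounds were tested in quantitative HTS format across a concentration range, with curves fitted to normalized data.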
# HT1080 IDH1KD tx = toxicity to HT-1080 IDH1 knockdown cells (counter line); HT-1080 IDH1 knockdown viability, ATP luminescence, 48 h; Potency, µM (series often up to 46.1 µM), most hits filed as cytotoxic; AID 686971; 360,000 compounds, 2% hits
#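 % activity derives from luminescence (CellTiter-Glo), normalised to DMSO and no-cell wells. HT-1080-IDH1KD cells, 750/well, had 48 h compound exposure at 37 °C.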
# KB-3-1 cytotox = KB-3-1 parental cell cytotoxicity | KB-3-1 viability, CellTiter-Glo ATP luminescence, 72 h | Potency, µM (highest dose often 46.1 µM), actives largely listed as cytotoxic | 400,000 compounds, 1.4% hits; note: nearly all actives have a fitted effect of over 60% in size
#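 Cytotoxicity in the drug-sensitive parental line KB-3-1 was scored as loss of CellTiter-Glo luminescence following 72 h incubation with compound. Values come from curve fitting of normalized concentration-response data.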
# HT1080NT lethal = kills 2HG-producing HT-1080-NT fibrosarcoma cells. AID 686970. HT-1080-NT fibrosarcoma viability, CellTiter-Glo ATP luminescence, 48 h. Potency, µM (highest dose often 46.1 µM), most hits filed as cytotoxic. 360,000 compounds, 1.6% hits;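 note: NT is the 2HG producing partner of a matched IDH1 knockdown line; nearly all actives have a fitted effect of over 55% in size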
#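 Read-out is CellTiter-Glo luminescence after 10 minutes at room temperature, following 48 hours' compound treatment of HT-1080-NT cells (750 cells/well, RPMI, 5% FBS, 37 degrees C).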
# MCF10A rereplic = inducers of DNA re-replication in MCF 10A breast cells; MCF 10A DNA re-replication, Hoechst nuclear intensity, 48 h; Potency, µM (highest dose often 46.1 µM), most hits filed as activators; 350,000 compounds, 2.9% hits; AID 624296; note: nearly all actives have a fitted effect of over 50% in size
# Hits are given with their value; – = inactive; ? = inconclusive; · = not tested or not shown; [ ] = remark or other dose. Shown are actives, neighbours in structure and some others; about 7.9% of the full set was active somewhere. Calls come from the whole dose curve; as a rule, active = well fitted curve in the direction sought with a large enough effect; inconclusive = small, poorly fitted or top-dose-only effect, or another doubt; inactive = no such curve, though single readings can be large; an effect the other way counts as inactive or inconclusive.
SMILES,SW480 rereplic,KB-V1 cytotox,HT1080 IDH1KD tx,KB-3-1 cytotox,HT1080NT lethal,MCF10A rereplic
Cc1cc2ccccn2c1C(=O)c1ccccc1F,?,?,?,?,14.6µM,?
Cc1ccc(OCC(=O)Oc2cccc(C)c2)cc1,–,–,–,–,–,–
O=C(OCC(=O)N1CCc2ccccc21)c1c2c(nc3ccccc13)CCCCC2,–,4.61µM,–,?,–,10.3µM
Cc1oc(=O)c(NC(=O)c2ccc(Cl)cc2)cc1C(=O)c1ccccc1,?,–,?,?,?,8.2µM
C=CCn1c(O)c(C2=c3ccccc3=NC2=O)c2ccccc21,?,–,20.6µM,?,23.1µM,?
COc1ccc(-c2cc(C(F)(F)F)n3nc(C(=O)Nc4cc(C)ccc4C)cc3n2)cc1,·,–,·,?,·,·
Cc1occc1C(=O)N1CCN(c2ccc(Cl)c(Cl)c2)CC1,–,23.1µM,–,–,–,–
COc1cc(N2CCCC2)c(OC)cc1/C=C(/C#N)c1cccc(F)c1,–,16µM,–,?,–,–
CCOc1ccc(N2CC(NC(=O)c3ccc4ccccc4c3)CC2=O)cc1 (stereo not given),–,–,?,–,–,?
O=C(NNc1ccccc1[N+](=O)[O-])Nc1ccccc1,–,–,–,–,–,–
CC(C(=O)NCC1CCCCC1)N1CCc2ccccc2C1 (stereo not given),–,?,–,–,–,–
O=C(CN1C(=O)c2ccccc2S1(=O)=O)Nc1ccc(S(=O)(=O)Nc2ncccn2)cc1,–,–,–,–,–,–
CC(C)N(C(=O)N1CCC(c2nc(-c3ccncc3)no2)CC1)C(C)C,–,10.3µM,–,?,–,–
CC(NC(=O)c1ccccc1NC(=O)c1nsc2ccccc12)c1ccccc1 (stereo not given),·,–,·,–,·,·
CCOc1nc2ccccc2nc1NS(=O)(=O)c1ccc(Cl)cc1,–,–,–,–,–,–
O=c1c2cnn(-c3ccccc3)c2ncn1Cc1ccccc1,–,21µM,–,–,–,–
O=C(NNS(=O)(=O)c1ccc(F)cc1)c1ccccc1F,18.4µM,–,–,–,–,–
O=C(O)c1ccc(N/N=C/C2=Cc3ccccc3OC2)cc1,?,–,?,–,?,14.6µM
CC(C)(C)NC(=O)C(c1ccc(-c2ccccc2)cc1)N(C[C@H]1CC[C@@H]([C@@H]2CC[C@H](CO)O2)O1)C(=O)c1ccc(-c2ccccc2)cc1 (stereo not given in full),–[9.22 µM],?,?,?,–,–
Cc1ccc(C)c(OCCn2cc(/C=C(\C#N)C(=O)NCC3CCCO3)c3ccccc32)c1 (stereo not given),?,–,–,?,–,16.4µM
O=C1OCCN1C(=O)[C@H]1[C@H](c2ccccc2)C(c2cccc(Cl)c2)=NN1c1ccccc1,18µM,–,–,–,–,?
O=S(=O)(NC1c2cccc3cccc(c23)C1N1CCN(CCO)CC1)c1ccccc1 (stereo not given),–[9.22 µM],?,?,?,–,23µM
COc1ccc(C(=O)Nc2ccc3nc(N4CCN(C)CC4)cc(C)c3c2)c(OC)c1,–,–,?,–,?,–
N#Cc1ccc(NCCc2ccccn2)c([N+](=O)[O-])c1,–,1.8µM,–,8.2µM,–,–
Cc1cc(C)c2sc(N(CCN(C)C)C(=O)c3c(F)cccc3F)nc2c1,?,?,?,–,–,?
SMILES,SW480 rereplic,KB-V1 cytotox,HT1080 IDH1KD tx,KB-3-1 cytotox,HT1080NT lethal,MCF10A rereplic
CN(C)c1ccc(/C=C/c2ccnc3c2ccc2ccccc23)cc1,·,?,·,–,·,·
Cc1ccccc1NC(=S)N(CCCN1CCC(C)CC1)Cc1ccco1,–,–,–,–,–,–
Cc1c(C(=O)C(=O)N2CCN(C)CC2)c2ccccc2n1C,–,–,–,–,–,–
Nc1c(C(=O)N2CCCC2)sc2nc3c(cc12)CCCCCC3,–,?,–,–,–,14.6µM
CCOc1ccc(NC(=O)CN(C)C(=O)c2cccnc2Sc2ccc(C)cc2C)cc1OCC,–,16µM,–,–,–,–
Cc1ccc2nc3c(cc(C(=O)NCc4ccco4)c(=N)n3Cc3ccco3)c(=O)n2c1,–,–,–,–,–,?
Cc1nc(-c2ccccc2)sc1-c1n[nH]c(=S)n1C,23µM,?,–,–,–,–
Cc1nc(SCCOc2ccc(F)cc2)c2ccccc2n1,–,–,–,–,–,–
CCCC1=NN(c2ccc([N+](=O)[O-])cc2)C(=O)/C1=C/N(C)C,–,–,–,–,–,–
CC1CCN(C(C)C(=O)Nc2cc(S(=O)(=O)N3CCCCC3)ccc2Cl)CC1 (stereo not given),–,14.6µM,–,?,–,–
CCCn1c(NC(=O)c2ccccc2Br)nc2ccccc21,–,9.2µM,?,?,–,?
CCC(c1nnnn1-c1ccc2c(c1)OCCO2)N1CCN(c2ccccc2)CC1 (stereo not given),·,–,–,?,–,·
NS(=O)(=O)c1ccc(CNC(=O)c2ccc(Br)o2)cc1,–,–,–,–,–,–
COC(=O)c1cc2c(ccn2-c2ccc(F)cc2)n1Cc1ccc(OC(C)=O)cc1,–,?,–,–,–,?
Oc1ccc(/C=N/Nc2ccnc3cc(Cl)ccc23)cc1O,16µM,–,?,–,?,–
CC1(C(=O)NCc2ccccc2)Cc2c(-c3ccccc3)ccnc2O1 (stereo not given),·,?,?,21µM,?,·
CN(C)c1ccc(/C=C/c2ccnc3ccccc23)cc1,·,?,·,12µM,·,·
COC(=O)c1ccccc1S(=O)(=O)N(CCCO)Cc1cc2c(C)ccc(C)c2[nH]c1=O,–,–,?,–,–,–
CC(=O)c1sc2nc(C)c3c(c2c1N)CCCC3,14.6µM,?,–,?,–,18.4µM
CCN(CC)c1ccc(S(=O)(=O)N2CCOCC2)cc1NS(C)(=O)=O,–,–,–,–,–,–
C/C=C/c1ccc(OCC(O)CN(C)Cc2ccc(SC)cc2)c(OC)c1 (stereo not given),–,–,–,–,–,–
O=c1cc2c(n[nH]1)-c1ccccc1CC2,–,?,–,1.3µM,–,–
c1ccc(CN2CCC(N3CCN(Cc4ccc5c(c4)OCO5)CC3)CC2)cc1,–,?,–,–,–,21µM
